Experiment [1] is described as follows: small molecules captured by biotinylated probe aFSTL3 – biochemical, small-molecule microarray, fluorescence 635/667, stem cell growth factor project, primary screen (AID 1064).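 Also: measures binding of the biotinylated anti-FSTL3 antibody to printed compounds.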 Particulars: higher = more signal.
Experiment [2] in a line: binders from COS7 lysate, DM2A8 probe, primary screen, torsin A project, cell lysate, small-molecule microarray, fluorescence 635/667 (AID 1065). The following applies: higher = more signal, COS7 lysate expressing mutant human TOR1A.
The nature of experiment [3]: small molecules captured by biotinylated probe aFGF2 – biochemical, small-molecule microarray, fluorescence 635/667, stem cell growth factor project, primary screen (AID 1067).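 Also: measures binding of biotinylated aFGF2 protein to printed compounds on slides; z-score merges feature fluorescence and signal-to-noise across triplicate slides.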 The following applies: higher = more signal.
Experiment [4] in a line: small molecules captured by biotinylated probe aFGF10 – biochemical, small-molecule microarray, fluorescence 635/667, stem cell growth factor project, primary screen (AID 1071).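 Also: score merges 667 nm spot intensity and signal to noise from triplicate slides.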 The following applies: higher = more signal.
Experiment [5] deals with Neurogenic locus notch homolog protein 2 (Homo sapiens) (UniProt Q04721). As to the kind of experiment: small molecules binding Notch2 protein – biochemical, small-molecule microarray, 635 nm fluorescence, stem cell growth factors, primary screen (AID 1073). The following applies: higher = more signal.
Experiment [6] has as its target Pro-neuregulin-1, membrane-bound isoform (Homo sapiens) (UniProt Q02297). The experiment can be described thus: small molecules binding neuregulin-1 protein – biochemical, small-molecule microarray, fluorescence 635/667, psychiatric disease protein project, primary screen (AID 1075).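 Also: score combines 667 nm spot fluorescence with signal to noise.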 Particulars: NRG1 binding, 635 nm fluorescence, higher = more signal.
Experiment [7] concerns Neuregulin-1 EGF-like domain. As to the kind of experiment: small molecules binding NRG1 EGF domain – biochemical, small-molecule microarray, 635 nm fluorescence, primary screen (AID 1081).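 Also: binding of the protein to compounds printed on small-molecule microarray slides.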 Particulars: higher = more signal.
A short description of experiment [8]: FRG1 expression reporter modulators in myotubes – cell-based, C2C12 myotubes, firefly/Renilla luciferase, luminescence, FRG1 inhibition for FSHD, primary screen (AID 1084). Particulars: FRG1 promoter luciferase, higher = more signal, called active from +8 up or from −8 down.
Experiment [9] in a line: small molecules captured by biotinylated probe aFST – biochemical, small-molecule microarray, fluorescence 635/667, stem cell growth factor project, primary screen (AID 1086).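 Also: score merges 667 nm fluorescence with signal-to-noise of each printed compound spot.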 The following applies: higher = more signal.
Experiment [10] is described as follows: binders of probe aHhip on microarray, primary screen, stem cell growth factor project, biochemical, small-molecule microarray, fluorescence 635/667 (AID 1087).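 Also: score merges spot fluorescence at 667nm with spot signal to noise ratio.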 Particulars: higher = more signal.
For experiment [11], the system named is PRMT1 (protein arginine N-methyltransferase 1). As to the kind of experiment: small molecules binding arginine methyltransferase PRMT1 – biochemical, small-molecule microarray, 635 nm fluorescence, primary screen (AID 1088).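 Also: binding of Prmt1 protein to compounds spotted on small-molecule microarray slides.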 Particulars: higher = more signal.
Experiment [12] is described as follows: growth effects on S. cerevisiae YJM789 – YJM789 clinical isolate, OD600, 24 h, basal, primary screen (AID 1089).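 Also: growth of clinical yeast isolate S. cerevisiae YJM 789 seeded 1000 cells per well; test concentration not given here.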 The following applies: higher = more signal, called active from +8 up or from −8 down.
Experiment [13] is described as follows: S. pombe growth modifiers, basal conditions – strain 972, OD600, 24 h, no modulator, primary screen (AID 1090).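 Also: basal condition with compound alone and no growth modifier present; test concentration not given here.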 The following applies: S. pombe 972 growth, higher = more signal, called active from +8 up or from −8 down.
Experiment [14] in a line: budding yeast growth modifiers under rapamycin – strain BY4716, OD600, 96 h, primary screen (AID 1091). Also: test concentration not given here. Particulars: S. cerevisiae BY4716 + rapamycin, higher = more signal, called active from +8 up or from −8 down.
Experiment [15] addresses Torsin-1A-interacting protein 2 (Homo sapiens) (UniProt Q8NFQ8). The experiment can be described thus: small molecules binding lysate-expressed LULL1 – cell lysate, human LULL1 lysate, 635/667 nm fluorescence, primary screen (AID 1092).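 Also: probe is lysate of COS7 cells overexpressing human LULL1; score merges per-feature 667 nm fluorescence with signal-to-noise.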 The following applies: small-molecule microarray, hLULL1 lysate binding, 635 nm fluorescence; higher = more signal.
Experiment [16] is described as follows: optical density change of DRC41 E. coli – strain DRC41, OD650, 24 h, E. coli filamentation project, primary screen (AID 1093).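 Also: MC1000 strain lacking acrAB efflux and sulA so SOS filamentation is blocked; test concentration not given here.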 Particulars: E. coli DRC41 growth, higher = more signal, called active from +8 up or from −8 down.
A short description of experiment [17]: probe aLefty2 binding to arrayed compounds – biochemical, biotinylated probe, 635/667 nm fluorescence, primary screen (AID 1094).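 Also: score merges spot fluorescence near 667 nm with spot signal-to-noise ratio.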 Particulars: small-molecule microarray, higher = more signal.
Experiment [18] deals with Noggin (protein binding on small-molecule microarray). As to the kind of experiment: small molecules binding Noggin protein – biochemical, 635/667 nm fluorescence, primary screen (AID 1095).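 Also: score merges 667 nm feature fluorescence with signal to noise over triplicate slides.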 The following applies: 635 nm fluorescence, higher = more signal.
Experiment [19] deals with Neurogenic locus notch homolog protein 3 (Homo sapiens) (UniProt Q9UM47). The experiment can be described thus: small molecules binding NOTCH3 protein – biochemical, 635/667 nm fluorescence, primary screen (AID 1096). Particulars: small-molecule microarray, 635 nm fluorescence, higher = more signal.
Experiment [20] is described as follows: probe aEGFR binding to arrayed compounds – biochemical, biotinylated probe, 635/667 nm fluorescence, primary screen (AID 1097).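 Also: probe is a biotinylated anti-EGFR antibody binding compounds printed on slides; score combines fluorescence near 667 nm and signal to noise of each spot.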 The following applies: small-molecule microarray, higher = more signal.

Each structure is given as a SMILES string. Active and inactive are the calls of the source.

Sequence of Neurogenic locus notch homolog protein 2 (Homo sapiens) (Q04721 whole entry, looked up, canonical isoform): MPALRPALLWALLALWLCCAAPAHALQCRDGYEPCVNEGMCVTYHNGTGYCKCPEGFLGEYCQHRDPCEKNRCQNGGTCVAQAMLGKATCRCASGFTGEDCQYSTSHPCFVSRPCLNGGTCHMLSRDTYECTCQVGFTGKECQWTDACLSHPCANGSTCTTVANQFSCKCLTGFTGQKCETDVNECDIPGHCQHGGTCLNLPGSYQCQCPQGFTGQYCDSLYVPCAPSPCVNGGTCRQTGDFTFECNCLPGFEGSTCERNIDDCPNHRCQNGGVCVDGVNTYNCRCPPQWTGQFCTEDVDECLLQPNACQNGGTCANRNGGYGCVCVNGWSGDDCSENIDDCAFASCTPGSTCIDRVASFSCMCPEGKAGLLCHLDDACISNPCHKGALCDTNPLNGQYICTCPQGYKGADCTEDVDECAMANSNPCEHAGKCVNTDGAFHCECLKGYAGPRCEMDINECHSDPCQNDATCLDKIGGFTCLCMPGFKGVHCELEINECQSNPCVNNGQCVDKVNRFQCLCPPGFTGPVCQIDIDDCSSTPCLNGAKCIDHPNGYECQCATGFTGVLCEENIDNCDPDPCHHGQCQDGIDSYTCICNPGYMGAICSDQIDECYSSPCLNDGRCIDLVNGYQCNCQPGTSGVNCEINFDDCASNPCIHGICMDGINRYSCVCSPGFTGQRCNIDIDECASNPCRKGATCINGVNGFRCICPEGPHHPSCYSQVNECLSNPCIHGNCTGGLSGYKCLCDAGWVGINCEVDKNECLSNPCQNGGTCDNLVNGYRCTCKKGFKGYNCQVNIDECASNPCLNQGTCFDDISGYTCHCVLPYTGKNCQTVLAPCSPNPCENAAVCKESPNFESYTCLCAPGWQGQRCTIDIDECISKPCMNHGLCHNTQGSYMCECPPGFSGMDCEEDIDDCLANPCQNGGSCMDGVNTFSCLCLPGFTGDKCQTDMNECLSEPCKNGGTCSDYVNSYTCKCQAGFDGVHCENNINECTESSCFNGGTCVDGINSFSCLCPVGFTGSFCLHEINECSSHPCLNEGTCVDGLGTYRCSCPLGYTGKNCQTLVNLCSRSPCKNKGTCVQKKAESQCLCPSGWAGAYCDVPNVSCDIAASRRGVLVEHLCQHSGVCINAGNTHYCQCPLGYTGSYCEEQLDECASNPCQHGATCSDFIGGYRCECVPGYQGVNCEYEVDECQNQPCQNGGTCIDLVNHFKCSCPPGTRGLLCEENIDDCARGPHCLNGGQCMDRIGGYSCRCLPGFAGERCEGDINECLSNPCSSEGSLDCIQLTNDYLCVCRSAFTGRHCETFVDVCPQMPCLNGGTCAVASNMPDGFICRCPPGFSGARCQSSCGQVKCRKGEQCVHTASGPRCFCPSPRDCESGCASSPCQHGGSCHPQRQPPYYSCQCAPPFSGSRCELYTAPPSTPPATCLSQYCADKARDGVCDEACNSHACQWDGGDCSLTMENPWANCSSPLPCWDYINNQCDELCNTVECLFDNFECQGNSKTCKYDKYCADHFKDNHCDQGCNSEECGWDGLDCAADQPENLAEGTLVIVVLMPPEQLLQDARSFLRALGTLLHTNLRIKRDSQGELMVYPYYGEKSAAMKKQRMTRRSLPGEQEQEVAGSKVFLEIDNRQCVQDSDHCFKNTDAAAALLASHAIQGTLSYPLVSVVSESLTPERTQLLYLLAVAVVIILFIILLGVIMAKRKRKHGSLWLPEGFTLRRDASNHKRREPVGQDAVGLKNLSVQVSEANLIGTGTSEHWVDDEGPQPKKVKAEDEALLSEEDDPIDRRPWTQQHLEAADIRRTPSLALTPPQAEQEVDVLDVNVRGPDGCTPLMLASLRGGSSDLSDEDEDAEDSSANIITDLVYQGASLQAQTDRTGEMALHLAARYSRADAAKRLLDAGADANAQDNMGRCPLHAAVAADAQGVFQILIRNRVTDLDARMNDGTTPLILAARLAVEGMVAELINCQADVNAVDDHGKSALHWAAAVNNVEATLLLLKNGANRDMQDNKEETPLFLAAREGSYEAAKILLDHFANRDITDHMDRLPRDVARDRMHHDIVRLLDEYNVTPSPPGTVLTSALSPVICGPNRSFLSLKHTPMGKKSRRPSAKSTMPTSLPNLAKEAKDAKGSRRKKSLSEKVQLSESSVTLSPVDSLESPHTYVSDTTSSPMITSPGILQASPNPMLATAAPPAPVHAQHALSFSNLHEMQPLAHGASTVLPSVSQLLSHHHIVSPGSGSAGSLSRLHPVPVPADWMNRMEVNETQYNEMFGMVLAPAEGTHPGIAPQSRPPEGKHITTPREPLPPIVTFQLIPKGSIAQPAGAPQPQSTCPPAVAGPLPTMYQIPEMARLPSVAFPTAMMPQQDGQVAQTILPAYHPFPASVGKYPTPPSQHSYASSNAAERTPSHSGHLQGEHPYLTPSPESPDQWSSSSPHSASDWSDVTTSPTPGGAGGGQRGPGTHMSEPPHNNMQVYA
Sequence of Pro-neuregulin-1, membrane-bound isoform (Homo sapiens) (Q02297 whole entry, looked up, the tested form may be a part, canonical isoform): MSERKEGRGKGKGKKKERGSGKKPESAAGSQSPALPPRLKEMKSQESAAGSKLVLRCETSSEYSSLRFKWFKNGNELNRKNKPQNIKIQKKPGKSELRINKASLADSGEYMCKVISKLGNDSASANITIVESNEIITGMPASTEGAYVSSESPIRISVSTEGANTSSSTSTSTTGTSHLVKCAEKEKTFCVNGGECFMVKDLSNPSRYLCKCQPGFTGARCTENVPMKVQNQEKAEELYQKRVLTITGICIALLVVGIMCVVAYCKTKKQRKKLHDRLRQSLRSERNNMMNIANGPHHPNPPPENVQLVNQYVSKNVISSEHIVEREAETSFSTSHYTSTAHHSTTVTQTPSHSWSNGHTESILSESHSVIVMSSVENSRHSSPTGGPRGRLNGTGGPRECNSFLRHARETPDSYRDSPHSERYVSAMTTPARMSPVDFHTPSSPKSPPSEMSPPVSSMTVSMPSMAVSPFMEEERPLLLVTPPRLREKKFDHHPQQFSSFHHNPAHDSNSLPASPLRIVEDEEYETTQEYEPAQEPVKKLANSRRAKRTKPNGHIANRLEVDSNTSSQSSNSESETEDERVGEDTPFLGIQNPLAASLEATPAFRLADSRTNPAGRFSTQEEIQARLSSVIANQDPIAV
Sequence of Torsin-1A-interacting protein 2 (Homo sapiens) (Q8NFQ8 whole entry, looked up): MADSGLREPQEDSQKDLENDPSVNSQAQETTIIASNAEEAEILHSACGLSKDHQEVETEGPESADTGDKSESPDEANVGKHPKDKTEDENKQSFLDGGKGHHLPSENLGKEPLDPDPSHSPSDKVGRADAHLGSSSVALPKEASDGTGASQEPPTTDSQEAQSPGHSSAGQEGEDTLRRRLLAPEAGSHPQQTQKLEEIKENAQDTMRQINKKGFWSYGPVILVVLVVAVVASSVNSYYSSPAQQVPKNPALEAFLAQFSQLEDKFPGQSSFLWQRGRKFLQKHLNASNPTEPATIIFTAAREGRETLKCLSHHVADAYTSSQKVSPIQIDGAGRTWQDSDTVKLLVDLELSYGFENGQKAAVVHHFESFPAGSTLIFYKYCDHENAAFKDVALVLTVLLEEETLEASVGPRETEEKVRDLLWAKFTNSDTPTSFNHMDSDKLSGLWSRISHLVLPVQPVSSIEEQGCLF

`COCCOC(=O)N1C(=O)[C@@]2(c3cc(C#CC4=CCCCC4)ccc31)[C@H](c1ccc(O)cc1)N1[C@H](c3ccccc3)[C@H](c3ccccc3)OC(=O)[C@H]1[C@@H]2C(=O)N1CCCCCCC1`: the composite z-score in experiment [1] was 2.57; in [2], -0.264; in experiment [3] it was -0.06; in [4], 0.0509; in [5] it was 0.521; in experiment [6] it was 0.292. In addition, the composite z-score in experiment [7] is 0.359; in experiment [9], 0.547; in experiment [10], 0.294; in [11], 1.57; in experiment [15] it was 2.11; in experiment [17], 0.367. The composite z-score came to 1.42 in experiment [18], 1.13 in experiment [19] and 0.0143 in [20]. The z-score in [8] is 0.0812 (inactive); in [12], 0.2 (inactive); in [13] it was -1.06 (inactive); in experiment [14] it was 0.776 (inactive); in experiment [16], 2.01 (inactive).

Turning to `C[C@@H]1CC[C@H]2C(=O)N3CCC[C@H]3C(=O)N2[C@H]1c1ccc(Br)cc1`, the composite z-score in [1] is -0.162; in experiment [2], 0.0769; in [3] it was -0.11; in experiment [4] it was -0.121; in experiment [5] it was -0.829; in experiment [6] it was -0.267. The composite z-score is 0.0421 in [7]; -0.0423 in experiment [9]; 0.0274 in experiment [10]; -0.455 in experiment [11]; 0.178 in [15]; -0.207 in [17]. For the same molecule, the composite z-score is 0.49 in experiment [18], -0.383 in experiment [19] and -0.166 in experiment [20]. For the same molecule, the z-score in [8] was -0.228 (inactive); in [12], 0.233 (inactive); in experiment [13] it was -0.228 (inactive); in experiment [14], -0.0146 (inactive); in experiment [16], 0.784 (inactive).

`COCCOC(=O)N1C(=O)[C@@]2(c3cc(C#CCC(C(=O)OC)C(=O)OC)ccc31)[C@H](c1ccccc1OCCO)N1[C@H](c3ccccc3)[C@H](c3ccccc3)OC(=O)[C@H]1[C@@H]2C(=O)N1CCCCCCC1`: the composite z-score in [1] was 3.6; in [2], 0.618; in experiment [3], 0.486; in [4], 0.388; in experiment [5] it was 0.966; in experiment [6] it was 0.889. Moreover, the composite z-score in experiment [7] came to 1.33; in experiment [9] it was 2.9; in experiment [10], 2.32; in experiment [11], 1.51; in experiment [15], 3.29; in [17], 1.53. In addition, the composite z-score in experiment [18] is 1.63; in experiment [19], 1.11; in experiment [20], 0.83. The z-score in [8] was -0.0751 (inactive); in experiment [12], 1.22 (inactive); in [13] it was 0.639 (inactive); in experiment [14] it was 3.35 (inactive); in experiment [16], -0.366 (inactive).

`CO[C@H]1COC(=O)CC=C[C@H](C)[C@@H](OC)COC(=O)[C@H](Cc2ccccc2)NC(=O)CC=C[C@@H]1C`: the composite z-score is -0.304 in experiment [1]; 1.36 in [2]; -0.167 in experiment [3]; -1.09 in [4]; -1.79 in [5]; -0.806 in [6]. In addition, the composite z-score is -1.09 in experiment [7]; -0.463 in [9]; 0.0524 in experiment [10]; 0.942 in experiment [11]; -1.22 in [15]; -0.298 in experiment [17]. The composite z-score was 1.68 in [18], 0.0612 in [19] and -0.172 in experiment [20]. Also, the z-score in [8] was -1.01 (inactive); in [12], 0.37 (inactive); in experiment [13], -0.623 (inactive); in [14], 0.725 (inactive); in experiment [16], -0.145 (inactive).

Consider `CO[C@@H]1COC(=O)CC=C[C@@H](C)[C@H](OC)COC(=O)CC=C[C@H]1C`, for which the composite z-score is -0.762 in experiment [1]; 1.22 in experiment [2]; -0.14 in experiment [3]; -0.228 in experiment [4]; -0.541 in experiment [5]; -0.503 in experiment [6]. In addition, the composite z-score in experiment [7] was -0.366; in [9] it was 0.169; in [10], -0.16; in experiment [11], -0.0399; in experiment [15] it was -0.266; in [17], -0.38. In addition, the figures for the composite z-score in experiment [18], in experiment [19] and in experiment [20] were 1.71, -0.801 and -0.158, respectively. Also, the z-score is 0.211 (inactive) in [8]; -0.131 (inactive) in [12]; -0.761 (inactive) in experiment [13]; -0.891 (inactive) in experiment [14]; 0.162 (inactive) in experiment [16].

(Values after PubChem BioAssay.)
